The nature of experiment [1]: viability loss in pontine glioma line – cell-based, SU-DIPG-XIII, MIPE4.0, CellTiter-Glo, qHTS, dose response (AID 1347061; cut-off not given, nearly all actives have AC50 up to about 37 µM;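 further: cells exposed to compound for 48 hours before readout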). The following applies: CellTiter-Glo ATP luminescence.
The nature of experiment [2]: viability loss in pontine glioma line – cell-based, JHH-DIPG-1, MIPE4.0, CellTiter-Glo, qHTS, dose response (AID 1347062; cut-off not given, nearly all actives have AC50 up to about 27 µM;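 on AC50: cells exposed to compound for two days before readout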). Particulars: JHH-DIPG-1 viability, CellTiter-Glo ATP luminescence.
Experiment [3] can be described thus: viability loss with induced miR-34 in A549 – imaging, A549 dox-inducible miR-34, nuclei and caspase counts, primary screen (AID 1347080;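 active means compounds whose cell count with miR-34 switched on is under 0.7 times the count with it off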). Particulars: A549 miR-34 inducible, Hoechst nuclei count, 48 h.
The nature of experiment [4]: MELAS cybrid and Rieske KO viability enhancers – cell-based, MELAS cybrids, Rieske KO mouse fibroblasts, CellTiter-Glo, primary screen (AID 1508586;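 active means mean z-score across replicates of 1.96 or higher in either the MELAS or the Rieske mutant cell line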;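 further: z relative to plate mean and SD of compound and empty wells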). The following applies: low glucose.
Experiment [5] can be described thus: viability loss in pontine glioma line – cell-based, SU-DIPG-IV, MIPE4.0, CellTiter-Glo, qHTS, dose response (AID 1347063; cut-off not given, nearly all actives have AC50 up to about 30 µM;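 further: compound exposure lasted 48 hours before the viability readout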). The following applies: CellTiter-Glo ATP luminescence.
The nature of experiment [6]: growth inhibition of DIPG cells – cell-based, MIPE4.0 library, CellTiter-Glo luminescence, qHTS (AID 1347066; cut-off not given, nearly all actives have AC50 up to about 30 µM;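 further: cells exposed to compound for 48 hours before readout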). The following applies: SU-DIPG-VI viability, CellTiter-Glo ATP luminescence.
Experiment [7] in a line: viability loss in pontine glioma line – cell-based, SU-DIPG-XXV, MIPE5.0, CellTiter-Glo, qHTS, dose response (AID 1347065; cut-off not given, nearly all actives have AC50 up to about 26 µM;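 further: cells exposed to compound for 48 hours before ATP readout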). Particulars: CellTiter-Glo ATP luminescence.
A short description of experiment [8]: growth inhibition of DIPG cells – cell-based, MIPE5.0 library, qHTS (AID 1347068; cut-off not given, nearly all actives have IC50 up to about 30 µM;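 further: cells exposed to compound for 48 hours before viability readout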). The following applies: SU-DIPG-XXV viability.
A short description of experiment [9]: compounds altering HSF1 focus formation in cells – imaging, Selleck Cancer Library (AID 1347162; in the data active means plate-normalised HSF1 focus index below about 0.46). The following applies: human cells, HSF1 nuclear foci imaging, at 10 µM; SSMD: measured here: HSF1 foci SSMD mean; cell count: measured here: cell number; plate-normalised HSF1 focus index: stronger effect = lower value.
The nature of experiment [10]: drug combination growth inhibition, ovarian cancer – cell-based, oncology-focused library, rucaparib conditional, profiling panel (AID 1508598). The following applies: patient-derived ovarian cancer cells, CellTiter-Glo viability, 144 h, stronger effect = lower value.
[11] abbreviates: stronger effect = lower value, cell number ratio, induced over uninduced.
Where [12] appears, read: measured here: relative caspase fold change +Dox/-Dox.
Setting [13] is: measured here: total cells with miR-34 induction, stronger effect = lower value.
Where [14] appears, read: measured here: total cells without miR-34 induction.
The mark [15] stands for this setting: MELAS cybrid survival, CellTiter-Glo 48 h, stronger effect = higher value.
The mark [16] stands for this setting: Rieske KO mouse fibroblast survival, CellTiter-Glo 72 h.

“And” between values parts separate entries of the source, which are not always exact repeats. Equal entries are not always repeated. Results filed as inconclusive are left out. The source made the active and inactive calls.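 How the source made its calls, unless noted: active means normalized viability below 100% at a tested concentration; inactive means the rest.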

Take `Cc1coc2c1C(=O)C(=O)c1c-2ccc2c(C)cccc12`: the outcome in experiment [1] and in experiment [2] was inactive. For the same compound, the fold change in experiment [3] (setting [11]) is 0.847 (inactive); in experiment [3] (setting [12]), 1.93. The values for the cell count in experiment [3] (setting [13]) and in experiment [3] (setting [14]) were 7470 and 8830, respectively. For the same compound, the z-score in experiment [4] (setting [15]) is -0.324 (inactive); in experiment [4] (setting [16]) it was -1.

For the compound `CC(=O)N1CCN(c2ccc(OCc3nn(C)c(C)c3-c3cccc4c(CCCOc5cc(C)c(Cl)c(C)c5)c(C(=O)O)n(Cc5cccnc5)c34)cc2)CC1`, in [1], the call was inactive. The AC50 is 23.5 µM (active) in experiment [5] and 20.9 µM (active) in [6].

Take `O=c1c2ccccc2nc2n1CCc1c-2[nH]c2ccccc12`: the compound was classed as inactive in [1], in [2] and in experiment [6]. Besides, the fold change is 0.916 (inactive) and 0.956 (inactive) in [3] (setting [11]); 0.977 and 0.922 in [3] (setting [12]). Besides, the cell count in [3] (setting [13]) is 6410 and 7870; in experiment [3] (setting [14]) it was 6990 and 8230. The z-score in experiment [4] (setting [15]) was -0.312 (inactive); in experiment [4] (setting [16]), 0.166.

With `CCCCOc1c(C(=O)c2c(F)cc(C)cc2F)cnc2n[nH]cc12`, the compound was called inactive in experiment [1]. In addition, the AC50 is 4.18 µM (active) in experiment [5] and 1.66 µM (active) in experiment [7]. In addition, in experiment [8], the half-maximal inhibitory concentration (IC50) was 3.72 µM (active). For the same compound, the values for the fold change in experiment [3] (setting [11]) and in experiment [3] (setting [12]) were 1.03 (inactive) and 0.597, respectively. In addition, the cell count in [3] (setting [13]) was found to be 1950; in experiment [3] (setting [14]), 1900. The z-score in experiment [4] (setting [15]) is 0.523 (inactive); in experiment [4] (setting [16]) it was -1.74.

With `O=C(NOC[C@H](O)CO)c1ccc(F)c(F)c1Nc1ccc(I)cc1F`, the AC50 in experiment [1] was 1.05 µM (active); in experiment [2] it was 2.35 µM (active). For the same compound, the call in experiment [6] was inactive. The results for the fold change in experiment [3] (setting [11]) and in [3] (setting [12]) were 1.03 (inactive) and 2.04, respectively. In addition, the cell count in [3] (setting [13]) came to 2530; in experiment [3] (setting [14]), 2470; in experiment [9], 7460. Also, the SSMD in [9] came out at 3.29. Besides, in experiment [9], the plate-normalised HSF1 focus index was 1.21 (inactive). In addition, the viability was 115% (inactive) in experiment [10] (at 0.000305 µM, OCI-C5x cells, with rucaparib 10 µM, 100% = cells with rucaparib alone); 103% (inactive) in experiment [10] (at 0.000305 µM, OCI-C5x cells, without rucaparib); 79.9% (active) in [10] (at 0.000305 µM, OCI-P5x cells, with rucaparib 20 µM, 100% = cells with rucaparib alone); 86.4% (active) in experiment [10] (at 0.000305 µM, OCI-P5x cells, without rucaparib); 110% (inactive) in [10] (at 0.00122 µM, OCI-C5x cells, with rucaparib 10 µM, 100% = cells with rucaparib alone); 103% (inactive) in experiment [10] (at 0.00122 µM, OCI-C5x cells, without rucaparib). In addition, the viability was 73.1% (active) in experiment [10] (at 0.00122 µM, OCI-P5x cells, with rucaparib 20 µM, 100% = cells with rucaparib alone); 80% (active) in experiment [10] (at 0.00122 µM, OCI-P5x cells, without rucaparib); 111% (inactive) in experiment [10] (at 0.00488 µM, OCI-C5x cells, with rucaparib 10 µM, 100% = cells with rucaparib alone); 101% (inactive) in [10] (at 0.00488 µM, OCI-C5x cells, without rucaparib); 60% (active) in [10] (at 0.00488 µM, OCI-P5x cells, with rucaparib 20 µM, 100% = cells with rucaparib alone); 73.8% (active) in experiment [10] (at 0.00488 µM, OCI-P5x cells, without rucaparib). Further, the viability in experiment [10] (at 0.0195 µM, OCI-C5x cells, with rucaparib 10 µM, 100% = cells with rucaparib alone) is 111% (inactive); in experiment [10] (at 0.0195 µM, OCI-C5x cells, without rucaparib), 96.8% (active); in experiment [10] (at 0.0195 µM, OCI-P5x cells, with rucaparib 20 µM, 100% = cells with rucaparib alone), 51.1% (active); in experiment [10] (at 0.0195 µM, OCI-P5x cells, without rucaparib), 67.5% (active); in experiment [10] (at 0.0781 µM, OCI-C5x cells, with rucaparib 10 µM, 100% = cells with rucaparib alone) it was 120% (inactive); in experiment [10] (at 0.0781 µM, OCI-C5x cells, without rucaparib) it was 94.3% (active). For the same compound, the viability is 46.8% (active) in [10] (at 0.0781 µM, OCI-P5x cells, with rucaparib 20 µM, 100% = cells with rucaparib alone); 62.3% (active) in experiment [10] (at 0.0781 µM, OCI-P5x cells, without rucaparib); 98.2% (active) in experiment [10] (at 0.313 µM, OCI-C5x cells, with rucaparib 10 µM, 100% = cells with rucaparib alone); 86.8% (active) in experiment [10] (at 0.313 µM, OCI-C5x cells, without rucaparib); 41% (active) in experiment [10] (at 0.313 µM, OCI-P5x cells, with rucaparib 20 µM, 100% = cells with rucaparib alone); 50.2% (active) in experiment [10] (at 0.313 µM, OCI-P5x cells, without rucaparib). Besides, the viability in [10] (at 1.25 µM, OCI-C5x cells, with rucaparib 10 µM, 100% = cells with rucaparib alone) was 66.9% (active); in experiment [10] (at 1.25 µM, OCI-C5x cells, without rucaparib), 68.4% (active); in [10] (at 1.25 µM, OCI-P5x cells, with rucaparib 20 µM, 100% = cells with rucaparib alone) it was 40.4% (active); in experiment [10] (at 1.25 µM, OCI-P5x cells, without rucaparib) it was 44.1% (active); in [10] (at 5 µM, OCI-C5x cells, with rucaparib 10 µM, 100% = cells with rucaparib alone), 34.4% (active); in [10] (at 5 µM, OCI-C5x cells, without rucaparib) it was 37.4% (active). Besides, the viability in experiment [10] (at 5 µM, OCI-P5x cells, with rucaparib 20 µM, 100% = cells with rucaparib alone) was 30.5% (active); in [10] (at 5 µM, OCI-P5x cells, without rucaparib) it was 38.4% (active).

Consider `CC(C)CN(C[C@@H](O)[C@H](Cc1ccccc1)NC(=O)O[C@H]1CCOC1)S(=O)(=O)c1ccc(N)cc1`, for which the outcome in experiment [1], in experiment [2] and in experiment [6] was inactive. The fold change was 0.871 (inactive) in experiment [3] (setting [11]) and 1.32 in experiment [3] (setting [12]). Besides, the values for the cell count in [3] (setting [13]) and in experiment [3] (setting [14]) were 8920 and 10200, respectively. In addition, the z-score in experiment [4] (setting [15]) was -0.00484 (inactive); in experiment [4] (setting [16]) it was -0.0373.
